26 compounds from PubChem BioAssay (NCI) can be followed below.

About 83,000 compounds went through this panel and 20% of them were active in at least one assay; those are over-represented in the sample as a whole.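 Method: cells in 96-well plates; compound added at one concentration; 48 h incubation; percent growth measured; values under 10 scored active.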 Values without a mark were called inactive. The source made the active and inactive calls.

What all share (assay): NCI-60 one-dose screen, 48 h (100 = growth as untreated, 0 = no growth, -100 = all killed)
What all share (settings): 10 µM unless noted

Experiment [1] concerns SR leukemia.
The subject of experiment [2] is RPMI-8226 leukemia.
Experiment [3] relates to OVCAR-8 ovarian.
Experiment [4] relates to OVCAR-5 ovarian.
The subject of experiment [5] is OVCAR-4 ovarian.
For experiment [6], the system named is SK-OV-3 ovarian.
For experiment [7], the system named is IGROV1 ovarian.
Experiment [8] relates to OVCAR-3 ovarian.
Experiment [9] concerns HS 578T breast.
Experiment [10] relates to NCI/ADR-RES ovarian.

Turning to `C/C(=C\CCc1ccoc1)CC/C=C(\C)CCCC1COC(=O)C1` (stereo not given), the growth in [1] is 100%; in experiment [2], 97.1%; in experiment [3], 95.6%; in experiment [4], 101%; in experiment [5] it was 87.6%; in experiment [6] it was 101%. The growth is 96.1% in experiment [7], 105% in [8], 97.5% in experiment [9] and 101% in experiment [10].

In the case of `Cc1cc(Br)c(C)cc1Br`, the growth in experiment [1] was 83.7%; in [2], 103%; in [3], 101%; in experiment [4] it was 103%; in experiment [5], 103%; in experiment [6] it was 92.7%. The growth was 137% in [7], 103% in experiment [8], 105% in experiment [9] and 112% in experiment [10].

Take `CC1CN(C2CCCCC2)C(=O)NC1=O` (stereo not given): the growth in experiment [1] was 80.3%; in [2], 111%; in experiment [3] it was 104%; in experiment [4] it was 105%; in experiment [5], 116%; in [6] it was 107%. Further, the growth in experiment [7] is 110%; in experiment [8], 111%; in experiment [9], 110%; in experiment [10], 119%.

As for `COc1cc(-c2nnc(-c3nc(-c4cc(OC)c(OC)c(OC)c4)n4ccccc34)o2)ccc1N`, the growth is 69.6% in experiment [1]; 39.6% in experiment [2]; 50.8% in experiment [3]; 106% in experiment [4]; 76.5% in experiment [5]; 96% in [6]. The growth in [7] is 56.4%; in [8], 77.6%; in [9], 44.2%; in [10] it was 61.3%.

Consider `c1ccc2nc(Cn3c[n+](Cc4ccc5ccccc5n4)c4ccccc43)ccc2c1`, for which the growth in experiment [1] was 14.7%; in [2], -6.43% (active); in experiment [3], 29.9%; in experiment [4] it was 71.1%; in experiment [5], 22.7%; in experiment [6], 57.4%. For the same compound, the growth in [7] was 34.8%; in [8], 23.8%; in experiment [9], 60.5%; in experiment [10] it was 102%.

Regarding `COc1ccc2c(c1)[n+](=O)c(C(=O)/C=C/c1cc(OC)c(OC)c(OC)c1)c(C)n2[O-]`, the growth in experiment [1] was 29.5%; in [2], 32.3%; in experiment [3] it was 57.4%; in experiment [4] it was 102%; in experiment [5], 72.3%; in [6] it was 82.3%. Moreover, the growth was -27.6% (active) in [7], 102% in [8], 63.4% in [9] and 73% in experiment [10].

On to `C/C(=C\CCc1ccoc1)CC/C=C(\C)CCCNc1ccc(F)cc1`, for which the growth was 83.4% in experiment [1]; 53.8% in experiment [2]; 101% in [3]; 93.5% in experiment [4]; 75.2% in experiment [5]; 101% in experiment [6]. Further, the growth was 91.7% in [7], 99.9% in [8], 109% in experiment [9] and 98.1% in experiment [10].

As to `CCCCCCCCCCCCCCCCNC(=O)Nc1ccc2ccccc2c1`, the growth is 95.6% in experiment [1]; 102% in experiment [2]; 104% in experiment [3]; 111% in experiment [4]; 113% in experiment [5]; 101% in experiment [6]. The growth in experiment [7] is 101%; in experiment [8] it was 116%; in experiment [9], 107%; in experiment [10] it was 110%.

On to `Nc1ccn(C2O[C@H](CO)[C@@H](O)[C@@H]2O)c(=O)n1` (stereo not given in full), for which the growth in [1] is 9.93% (active); in experiment [2], 64.4%; in experiment [3] it was 34%; in experiment [4], 70.1%; in experiment [5], 83.4%; in experiment [6], 55.6%. Besides, the growth was 51.9% in experiment [7], 67.6% in [8], 107% in experiment [9] and 34.6% in experiment [10].

As for `N#Cc1c(-c2ccccc2)cc(-c2ccccc2)n(CCCC(=O)O)c1=O`, the growth in [1] was 91.8%; in experiment [2], 103%; in experiment [3], 51.3%; in [4], 104%; in experiment [5] it was 102%; in experiment [6], 105%. Besides, the growth in experiment [7] is 99.4%; in experiment [8], 112%; in [9], 107%; in experiment [10] it was 99.8%.

Turning to `CSc1nc2nc3c(nc2c(=O)n1C)C(=O)c1ccccc1C3=O`, the growth in experiment [1] is 6.56% (active); in experiment [2], -20.2% (active); in experiment [3], -8.36% (active); in experiment [4], -91.7% (active); in experiment [5], -53% (active); in experiment [6], -22.2% (active). Moreover, the growth in experiment [7] was -53% (active); in experiment [8], -63.8% (active); in experiment [9], -21.6% (active); in experiment [10], -4.99% (active).

Consider `c1ccc(Nc2ccc(Nc3nc(-c4ccccc4)nc4ccccc34)cc2)cc1`, for which the growth in experiment [1] is 52.1%; in experiment [2], 48.9%; in experiment [3], 76.3%; in experiment [4], 81.5%; in experiment [5], 94.1%; in experiment [6], 107%. Further, the growth in experiment [7] is 96.7%; in experiment [8] it was 101%; in experiment [9] it was 92.9%; in [10], 79%.

Take `O=C(NCCNC(=O)Oc1cccc2ccccc12)Oc1cccc2ccccc12`: the growth was 97.8% in [1]; 92.5% in experiment [2]; 100% in experiment [3]; 105% in experiment [4]; 96.4% in experiment [5]; 94.5% in [6]. Further, the growth in experiment [7] is 65.2%; in experiment [8], 86.5%; in experiment [9], 104%; in experiment [10] it was 95.8%.

With `CCOC(=O)C(Br)=P(c1ccccc1)(c1ccccc1)c1ccccc1`, the growth in experiment [1] is 90.2%; in experiment [2] it was 83.1%; in [3], 90.4%; in experiment [4], 106%; in experiment [5], 106%; in experiment [6], 102%. Also, the growth is -30.7% (active) in [7], 98% in experiment [8], 119% in [9] and 103% in experiment [10].

With `c1ccc(-c2nc(Nc3nccnn3)c3ccccc3n2)cc1`, the growth is 91.6% in [1]; 98.4% in [2]; 95.3% in experiment [3]; 97.1% in [4]; 122% in experiment [5]; 115% in experiment [6]. Further, the growth in experiment [7] is 92.2%; in experiment [8] it was 100%; in experiment [9], 98.8%; in experiment [10], 98.8%.

On to `O=C(Nc1cccc(-n2cc(-c3ccncc3)c(-c3cc(O)cc(Cl)c3)n2)c1)Nc1ccc(Cl)c(Cl)c1`, for which the growth in experiment [1] is -21.4% (active); in experiment [2], -15.3% (active); in experiment [3], -14.8% (active); in experiment [4] it was -2.26% (active); in [5], 10.7%; in experiment [6], 13.2%. The growth in experiment [7] is 26%; in [8] it was -47.4% (active); in experiment [9] it was -6.42% (active); in experiment [10], 12.8%.

In the case of `C[C@H](C(=O)N[C@@H](Cc1ccc(-c2ccccc2)cc1)C(=O)NC1CC(C)(C)NC(C)(C)C1)c1ccc(-c2ccccc2)c(F)c1`, the growth in experiment [1] was -27.5% (active); in [2] it was -43.6% (active); in experiment [3], -49.9% (active); in [4], -48.9% (active); in [5] it was -27.4% (active); in [6], -17.1% (active). Further, the growth in experiment [7] is -36.8% (active); in experiment [8], -92.1% (active); in experiment [9], -31.6% (active); in experiment [10], 60.4%.

Consider `NS(=O)(=O)c1ccc(-n2ncc3c(N/N=C/c4ccccc4)ncnc32)cc1`, for which the growth in experiment [1] was 50.8%; in [2] it was 83.4%; in experiment [3], 55.5%; in [4], 97.2%; in experiment [5], 54.3%; in experiment [6], 107%. The growth in [7] was 76.5%; in experiment [8], 99.9%; in experiment [9], 113%; in experiment [10], 87.6%.

On to `COc1ccc(NC(=O)c2ccccc2-c2ccccc2)c(C(N)=O)c1`, for which the growth in [1] is 8.17% (active); in experiment [2], 38.2%; in experiment [3], 58.8%; in experiment [4], 88.3%; in experiment [5], 49.5%; in experiment [6] it was 32.3%. Besides, the growth is 52.1% in experiment [7], -22.4% (active) in experiment [8], 38.9% in experiment [9] and 26.9% in [10].

On to `CC1=C([Se]CC(OC(=O)[C@@H](CSSC(C)(C)C)NC(=O)C(C)(C)C)C(=O)NCCCCCC(=O)OCc2ccccc2)C(=O)c2ccccc2C1=O` (stereo not given in full), for which the growth in experiment [1] is 29.2%; in experiment [2], -11% (active); in experiment [3], 8.55% (active); in experiment [4], -28.7% (active); in experiment [5], 14.5%; in [6], -17.5% (active). Moreover, the growth in [7] is -60.9% (active); in [8], 1.96% (active); in experiment [9] it was 13.6%; in experiment [10] it was -12.4% (active).

Consider `c1ccc2c(-c3nc4ccccc4[nH]3)cccc2c1`, for which the growth in experiment [1] is 12.5%; in experiment [2] it was 33.2%; in [3], 47.4%; in [4], 62.9%; in [5], 77.3%; in [6], 30.8%. For the same compound, the growth was 44.1% in [7], 12.2% in experiment [8], 44.5% in [9] and -16.2% (active) in [10].

In the case of `NS(=O)(=O)c1ccc(-n2ncc3c(NC4CCCCC4)ncnc32)cc1`, the growth in experiment [1] was 63.1%; in experiment [2], 91%; in [3], 89.2%; in experiment [4] it was 90.9%; in experiment [5], 97.9%; in experiment [6], 108%. Further, the growth in experiment [7] was 78%; in experiment [8] it was 128%; in experiment [9], 98.8%; in experiment [10], 88.6%.

As to `COc1cccc(-c2nc3cc(NC(=O)c4ccc(Cl)c(C#N)c4)ccc3o2)c1`, the growth was 38.2% in experiment [1]; -2.38% (active) in [2]; -54.6% (active) in experiment [3]; 73.3% in experiment [4]; -90.4% (active) in experiment [5]; 15.6% in experiment [6]. In addition, the growth in [7] is 72.4%; in experiment [8] it was -30.6% (active); in [9] it was 39.1%; in [10] it was 3.74% (active).

As to `CCCCCCC(CC#N)(CCC)CCCC` (stereo not given), the growth in experiment [1] was 103%; in [2], 103%; in experiment [3], 105%; in [4], 97.8%; in experiment [5], 114%; in experiment [6], 113%. Further, the growth in experiment [7] was 101%; in [8], 119%; in experiment [9], 95.3%; in experiment [10] it was 109%.

As to `O=C(CSc1ncc(-c2ccccc2)n1-c1ccccc1)Nc1ccc(-c2nc3ccccc3s2)cc1`, the growth is 73% in experiment [1]; 65.5% in experiment [2]; 27.2% in experiment [3]; 82.5% in experiment [4]; 52.5% in [5]; 116% in [6]. Further, the growth in [7] was 73.4%; in [8], 95.4%; in experiment [9] it was 91.9%; in experiment [10] it was 61.2%.

As for `CCOC(=O)C(C(=O)OCC)C1CCCCC1`, the growth in experiment [1] was 97.3%; in [2], 101%; in experiment [3], 102%; in experiment [4], 105%; in experiment [5] it was 102%; in experiment [6], 108%. Besides, the growth in [7] is 93.2%; in experiment [8], 110%; in experiment [9] it was 109%; in experiment [10], 109%.
